The sample as a whole holds a higher share of the strongest signals than the screen did.
Legend:
Test in all cases: glycan array binding signal (z-score within array); higher = stronger binding
Details in all cases: glycan notation: IUPAC condensed, linker removed
[1] = molecular target: Fuc(a1-3)[Gal(b1-4)]GlcNAc(b1-2)Man(a1-3)[Fuc(a1-3)[Gal(b1-4)]GlcNAc(b1-2)Man(a1-6)]Man(b1-4)GlcNAc(b1-4)GlcNAc
Method in brief: (§1)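 Arrays were curated from the Consortium for Functional Glycomics database, 3228 in total, and kept only where the protein sequence was available. Binding is expressed as a within-array Z-score. This score was averaged across arrays of the same protein sequence at different concentrations or buffers and across linkers, and negative values can be read as non-binding.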

[2] = molecular target: Fuc(a1-3)[Gal(b1-4)]GlcNAc(b1-3)Gal(b1-3)[Fuc(a1-4)]GlcNAc
Method in brief: as §1

[3] = molecular target: Fuc(a1-3)[Gal3S(b1-4)]Glc
Method in brief: as §1

[4] = molecular target: Fuc(a1-3)[GalNAc(b1-4)]GlcNAc
Method in brief: as §1

[5] = molecular target: Gal(a1-3)Gal(b1-3)GlcNAc(b1-6)GalNAc
Method in brief: as §1

Gal(a1-3)Gal(b1-4)GlcNAc = molecular target: Gal(a1-3)Gal(b1-4)GlcNAc
Method in brief: as §1

[6] = molecular target: Gal(a1-3)Gal(b1-4)GlcNAc(b1-3)GalNAc
Method in brief: as §1

[7] = molecular target: Gal(a1-3)Gal(b1-4)[Fuc(a1-3)]GlcNAc
Method in brief: as §1

[8] = molecular target: Gal(b1-3)GlcNAc(b1-3)Gal(b1-3)GlcNAc
Method in brief: as §1

[9] = molecular target: Gal(b1-3)GlcNAc(b1-3)Gal(b1-4)GlcNAc
Method in brief: as §1

[10] = molecular target: Gal(b1-3)GlcNAc(b1-3)Gal(b1-4)[Fuc(a1-3)]GlcNAc
Method in brief: as §1

Gal(b1-4)Glc6S = molecular target: Gal(b1-4)Glc6S
Method in brief: as §1

[11] = molecular target: Gal(b1-4)GlcNAc(a1-6)Gal(b1-4)GlcNAc
Method in brief: as §1

[12] = molecular target: Gal(b1-4)GlcNAc(b1-2)Man(a1-3)Man(b1-4)GlcNAc(b1-4)GlcNAc
Method in brief: as §1

[13] = molecular target: Gal(b1-4)GlcNAc(b1-2)Man(a1-3)[GlcNAc(b1-4)][Gal(b1-4)GlcNAc(b1-2)Man(a1-6)]Man(b1-4)GlcNAc(b1-4)GlcNAc
Method in brief: as §1

[14] = molecular target: Gal(b1-4)GlcNAc(b1-2)Man(a1-6)[GlcNAc(b1-2)Man(a1-3)]Man(b1-4)GlcNAc(b1-4)GlcNAc
Method in brief: as §1

[15] = molecular target: Gal(b1-4)GlcNAc(b1-3)Gal(b1-4)GlcNAc(b1-3)Gal(b1-4)GlcNAc(b1-2)Man(a1-3)[Gal(b1-4)GlcNAc(b1-3)Gal(b1-4)GlcNAc(b1-3)Gal(b1-4)GlcNAc(b1-2)Man(a1-6)]Man(b1-4)GlcNAc(b1-4)GlcNAc
Method in brief: as §1

[16] = molecular target: Gal(b1-4)GlcNAc(b1-3)Gal(b1-4)GlcNAc(b1-3)Gal(b1-4)GlcNAc(b1-2)Man(a1-3)[Gal(b1-4)GlcNAc(b1-3)Gal(b1-4)GlcNAc(b1-3)Gal(b1-4)GlcNAc(b1-2)Man(a1-6)]Man(b1-4)GlcNAc(b1-4)[Fuc(a1-6)]GlcNAc
Method in brief: as §1

[17] = molecular target: Gal(b1-4)GlcNAc(b1-3)Gal(b1-4)GlcNAc(b1-3)Gal(b1-4)GlcNAc(b1-2)[Gal(b1-4)GlcNAc(b1-3)Gal(b1-4)GlcNAc(b1-3)Gal(b1-4)GlcNAc(b1-6)]Man(a1-6)[Gal(b1-4)GlcNAc(b1-3)Gal(b1-4)GlcNAc(b1-3)Gal(b1-4)GlcNAc(b1-2)Man(a1-3)]Man(b1-4)GlcNAc(b1-4)[Fuc(a1-6)]GlcNAc
Method in brief: as §1

[18] = molecular target: Gal(b1-4)GlcNAc(b1-3)Gal(b1-4)GlcNAc(b1-3)Gal(b1-4)GlcNAc(b1-3)Gal(b1-4)GlcNAc(b1-2)Man(a1-3)[Gal(b1-4)GlcNAc(b1-3)Gal(b1-4)GlcNAc(b1-3)Gal(b1-4)GlcNAc(b1-3)Gal(b1-4)GlcNAc(b1-2)Man(a1-6)]Man(b1-4)GlcNAc(b1-4)[Fuc(a1-6)]GlcNAc
Method in brief: as §1

[19] = molecular target: Gal(b1-4)GlcNAc(b1-3)Gal(b1-4)GlcNAc(b1-3)Gal(b1-4)GlcNAc(b1-3)Gal(b1-4)GlcNAc(b1-3)Gal(b1-4)GlcNAc(b1-2)Man(a1-3)[Gal(b1-4)GlcNAc(b1-3)Gal(b1-4)GlcNAc(b1-3)Gal(b1-4)GlcNAc(b1-3)Gal(b1-4)GlcNAc(b1-3)Gal(b1-4)GlcNAc(b1-2)Man(a1-6)]Man(b1-4)GlcNAc(b1-4)GlcNAc
Method in brief: as §1

[20] = molecular target: Gal(b1-4)GlcNAc(b1-3)Gal(b1-4)GlcNAc(b1-3)Gal(b1-4)GlcNAc(b1-3)Gal(b1-4)GlcNAc(b1-3)Gal(b1-4)GlcNAc(b1-2)[Gal(b1-4)GlcNAc(b1-3)Gal(b1-4)GlcNAc(b1-3)Gal(b1-4)GlcNAc(b1-3)Gal(b1-4)GlcNAc(b1-3)Gal(b1-4)GlcNAc(b1-6)]Man(a1-6)[Gal(b1-4)GlcNAc(b1-3)Gal(b1-4)GlcNAc(b1-3)Gal(b1-4)GlcNAc(b1-3)Gal(b1-4)GlcNAc(b1-3)Gal(b1-4)GlcNAc(b1-2)Man(a1-3)]Man(b1-4)GlcNAc(b1-4)[Fuc(a1-6)]GlcNAc
Method in brief: as §1

[21] = molecular target: Gal(b1-4)GlcNAc(b1-3)[Gal(b1-4)GlcNAc(b1-6)]Gal(b1-4)GlcNAc
Method in brief: as §1

[22] = molecular target: Gal(b1-4)GlcNAc(b1-3)[GlcNAc(b1-6)]Gal(b1-4)GlcNAc
Method in brief: as §1

Gal6S(b1-3)GlcNAc6S = molecular target: Gal6S(b1-3)GlcNAc6S
Method in brief: as §1

Gal6S(b1-4)Glc = molecular target: Gal6S(b1-4)Glc
Method in brief: as §1

[23] = molecular target: GalNAc(b1-4)GlcNAc(b1-3)GalNAc(b1-4)GlcNAc
Method in brief: as §1

GalNAc(b1-4)GlcNAc6S = molecular target: GalNAc(b1-4)GlcNAc6S
Method in brief: as §1

[24] = molecular target: GlcNAc(a1-4)Gal(b1-4)GlcNAc(b1-3)Gal(b1-4)GlcNAc
Method in brief: as §1

[25] = molecular target: GlcNAc(b1-2)Man(a1-3)[GlcNAc(b1-4)][GlcNAc(b1-2)Man(a1-6)]Man(b1-4)GlcNAc(b1-4)[Fuc(a1-6)]GlcNAc
Method in brief: as §1

[26] = molecular target: Fuc(a1-2)[GalNAc(a1-4)]Gal(b1-4)GlcNAc
Method in brief: as §1

Gal(a1-4)Gal(b1-4)GlcNAc = molecular target: Gal(a1-4)Gal(b1-4)GlcNAc
Method in brief: as §1

[27] = molecular target: Gal(b1-3)GlcNAc(b1-3)Gal(b1-4)Glc
Method in brief: as §1

[28] = molecular target: Gal(b1-4)GlcNAc(b1-3)GalNAc
Method in brief: as §1

[29] = molecular target: Gal(b1-4)GlcNAc(b1-6)[Gal(b1-3)]GalNAc
Method in brief: as §1

Gal3S(b1-4)Glc = molecular target: Gal3S(b1-4)Glc
Method in brief: as §1

GalNAc(b1-4)GlcNAc = molecular target: GalNAc(b1-4)GlcNAc
Method in brief: as §1

[30] = molecular target: GlcNAc(b1-2)Gal(b1-3)GalNAc
Method in brief: as §1

[31] = molecular target: GlcNAc(b1-4)GlcNAc(b1-4)GlcNAc
Method in brief: as §1

[32] = molecular target: Neu5Ac(a2-3)Gal(b1-3)[Neu5Ac(a2-3)Gal(b1-4)]GlcNAc
Method in brief: as §1

[33] = molecular target: Neu5Ac(a2-6)Gal(b1-4)GlcNAc(b1-3)Gal(b1-4)GlcNAc
Method in brief: as §1

[34] = molecular target: Neu5Ac(a2-8)Neu5Ac(a2-3)[GalNAc(b1-4)]Gal(b1-4)Glc
Method in brief: as §1

[35] = molecular target: Neu5Gc(a2-3)Gal(b1-3)GlcNAc
Method in brief: as §1

B1: CC1G-10077 (Coprinopsis cinerea), A8NDT7 (protein)
chain: MALNEGVYWIRNSRFTNKVLDLDAANVAKGTSILDFNEHGTFNENHNQLWIVERFQSRDTYLIRSVHSNLVLDLSQGLSANGTPILCWTQHGGTNQQWRIEWVKDDNKTPLYRIVSVATGTAISHNEDDSSAYTVAWSVDDGPKQLWSFDPFVTPLLYRLRVKSTSRVLDLAAASADNGTLALAWEQHTAITKRNQLWWLPYRSGAEEYTIQCLETSTVADLSGGNSGNGTPIYGWQSHGGRNQQWKFEPTSDSGDYYHIKNVEGGSVMDAYMNDSQKRVGGWSNNGGDNQKWLLDPLPSPGPGWVLIQNGGTGKFLCSTPSGDIGTADGPETVYDYSVQWRFIQREYTGVYHVVNRATGAYLRQIGTSMPSIGLAEENDDELKDWWMLETYDNSEIGLASIISRWTGNVLDHYGGVSVQALDNNTENSYRSWAIIPARDWLTSFSLVNGQGGLCLAAQYAREETRLSTTANVNDFHAQWVFRKPSGSSGYTIQNKYNNHYVGGTSARWELVVCCNKYFGIRNTSTQKYLAIEDGQVTFQDQDMTDRKQCWELCSGRATDTSGNDYDLIYMDDDLLEVMIPWVGDKQGDLKHYIEKRATKKPPKDKGGWQLPAAGLIKKPKFNDIRQLLQELIEQWEWDVVNEEREQIQTLVSIDEAEARRLLGRRPHPDIVAAYQRSRSSTLFRIDRQGYFNIAGDRYVNIQGQYGDDSYFHIALPVGVRFGREQIRRFLRDSLDRSTSVTITPTTCKPPSGGPDYNRDPDSDGDNSWIKWTIAVVGTSAIKHSEL
glycan array binding signal (z-score) [1]: -0.467 | glycan array binding signal (z-score) [2]: -0.51 | glycan array binding signal (z-score) [3]: -0.424 | glycan array binding signal (z-score) [4]: -0.4 | glycan array binding signal (z-score) [5]: 1.19 | glycan array binding signal (z-score) (Gal(a1-3)Gal(b1-4)GlcNAc): 0.177 | glycan array binding signal (z-score) [6]: -0.3 | glycan array binding signal (z-score) [7]: 0.744 | glycan array binding signal (z-score) [8]: 0.08 | glycan array binding signal (z-score) [9]: 0.142 | glycan array binding signal (z-score) [10]: 0.199 | glycan array binding signal (z-score) (Gal(b1-4)Glc6S): -0.024 | glycan array binding signal (z-score) [11]: 3.26 | glycan array binding signal (z-score) [12]: 1.15 | glycan array binding signal (z-score) [13]: 0.424 | glycan array binding signal (z-score) [14]: 3.12 | glycan array binding signal (z-score) [15]: 2.19 | glycan array binding signal (z-score) [16]: 3.5 | glycan array binding signal (z-score) [17]: 3.22 | glycan array binding signal (z-score) [18]: 3.19 | glycan array binding signal (z-score) [19]: 3.72 | glycan array binding signal (z-score) [20]: 3.25 | glycan array binding signal (z-score) [21]: 1.18 | glycan array binding signal (z-score) [22]: 3.85 | glycan array binding signal (z-score) (Gal6S(b1-3)GlcNAc6S): -0.314 | glycan array binding signal (z-score) (Gal6S(b1-4)Glc): 0.062 | glycan array binding signal (z-score) [23]: 4.2 | glycan array binding signal (z-score) (GalNAc(b1-4)GlcNAc6S): 4.35 | glycan array binding signal (z-score) [24]: -0.431 | glycan array binding signal (z-score) [25]: -0.482

B2: CGL3 (Coprinopsis cinerea) (protein)
chain: MGHHHHHHHHSGFHILRLESTVDLSEPLKDNGIIVFQSDKLDLEPSPNLGPTGIDNTNVNLINAKGDVLLHIGIRRRENAFVFNSIPYGESRGPEERIPLEGTFGDRRDPSITVFDHPDRYQIMIDYKTVYYYKKRLEGRCEKVSYKINEGQTPPFSDVLGVTVLYFANVMPRAN
glycan array binding signal (z-score) [26]: -0.216 | glycan array binding signal (z-score) (Gal(a1-4)Gal(b1-4)GlcNAc): -0.049 | glycan array binding signal (z-score) [27]: 2.51 | glycan array binding signal (z-score) [28]: -0.201 | glycan array binding signal (z-score) [29]: -0.193 | glycan array binding signal (z-score) (Gal3S(b1-4)Glc): 0.022 | glycan array binding signal (z-score) (GalNAc(b1-4)GlcNAc): 6.64 | glycan array binding signal (z-score) [30]: -0.197 | glycan array binding signal (z-score) [31]: 8.4 | glycan array binding signal (z-score) [32]: -0.222 | glycan array binding signal (z-score) [33]: -0.21 | glycan array binding signal (z-score) [34]: -0.128 | glycan array binding signal (z-score) [35]: -0.191
